Common to all, as to assay type: functional
Test [1] has as its target Solute carrier family 2, facilitated glucose transporter member 1 (Homo sapiens) (UniProt P11166). The experiment in a line: ST_JUDE_LEISH: Cytotoxicity at 2uM final concentration against transgenic Leishmania Mexicana promastigotes LmGLUT1 that are glucose transport deficient and complemented with the human glucose transporter GLUT1. Activity is measured by DNA content using SYBR green in vitro.

Test [2] concerns the target Hexose transporter 1 (Plasmodium falciparum) (UniProt O97467). As to the kind of experiment: ST_JUDE_LEISH: Cytotoxicity at 2uM final concentration against transgenic Leishmania Mexicana promastigotes LmPfHT that are glucose transport deficient and complemented with the Plasmodium falciparum hexose transporter. Activity is measured by DNA content using SYBR green in vitro.

The target of test [3] is Glucose transporter (Leishmania mexicana) (UniProt O61059). As to the kind of experiment: ST_JUDE_LEISH: Cytotoxicity at 2uM final concentration against transgenic Leishmania Mexicana promastigotes LmGT2 that are glucose transport deficient and complemented with the L. Mexicana glucose transporter 2. Activity is measured by DNA content using SYBR green in vitro.

Sequence of Solute carrier family 2, facilitated glucose transporter member 1 (Homo sapiens) (P11166 whole entry): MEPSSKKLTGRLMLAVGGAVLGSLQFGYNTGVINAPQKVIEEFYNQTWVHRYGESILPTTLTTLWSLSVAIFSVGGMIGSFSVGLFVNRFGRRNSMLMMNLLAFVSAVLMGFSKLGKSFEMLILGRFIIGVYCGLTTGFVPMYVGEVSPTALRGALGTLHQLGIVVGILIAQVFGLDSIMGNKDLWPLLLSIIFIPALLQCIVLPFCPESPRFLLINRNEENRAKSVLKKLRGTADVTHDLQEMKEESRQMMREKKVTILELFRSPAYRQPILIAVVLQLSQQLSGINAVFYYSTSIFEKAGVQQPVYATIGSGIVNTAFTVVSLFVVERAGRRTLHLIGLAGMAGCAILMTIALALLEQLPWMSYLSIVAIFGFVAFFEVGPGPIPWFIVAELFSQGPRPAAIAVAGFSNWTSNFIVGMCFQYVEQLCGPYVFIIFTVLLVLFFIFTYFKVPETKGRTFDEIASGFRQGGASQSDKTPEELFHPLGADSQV

As to `CCOc1cc(C(=O)N[C@@H](Cc2ccccc2)[C@H](O)CNCc2cc(OC)cc(OC)c2)cc(N2CCCC2=O)c1`, the values for the inhibition in test [1], in test [2] and in test [3] were 9.97%, 8.91% and 2.86%, respectively.
For the compound `COc1ccc(Nc2nc(C)cc(NC3CCCC3)n2)cc1`, the values for the inhibition in test [1], in test [2] and in test [3] were 29.2%, 26.2% and 17.7%, respectively.
As to `c1cnc2ccc(NCc3ccc(-c4ccc(CNC5CCCC5)cc4)cc3)cc2c1`, the inhibition in test [1] was 0.93%; in test [2] it was 0.1%; in test [3], -6.73%.
On to `CCc1c(C)nc2nc(Cc3cccc(F)c3)nn2c1N1CCN(c2ccccn2)CC1`, for which the inhibition in test [1] was determined as 14.9%; in test [2] it was 12%; in test [3], 9.56%.
For the compound `Cn1cncc1C(=O)Nc1cccc(-c2cccc(-c3nc4ccccc4[nH]3)c2)c1`, the inhibition in test [1] amounted to 4.71%; in test [2], 4.74%; in test [3] it was 5.38%.
Regarding `Cc1ccccc1C1CCN(C2CCC(NC(=O)/C=C/c3cccc(F)c3F)CC2)CC1` (configuration not stated), the inhibition in test [1] is 5.69%; in test [2], 4.6%; in test [3] it was 6.25%.
For `COCn1ncc2cc(-c3cccc(NC(=O)c4csc(NC(C)=O)n4)c3)ccc21`, the inhibition in test [1] was determined as 3.31%; in test [2], 1.44%; in test [3] it was 2.05%.
As to `Cc1cc(N[C@@H](Cc2ccccc2)C(=O)NC2CCCC2)nc(NCC2CCCCC2)n1`, the inhibition in test [1] came out at 3.03%; in test [2], 3.67%; in test [3], 0.45%.
In the case of `O=C(Nc1cccc(OC2CCN(Cc3ccccc3)CC2)c1)Nc1cccc([N+](=O)[O-])c1`, the results for the inhibition in test [1], in test [2] and in test [3] were 3.41%, 2.74% and 2.57%, respectively.

For the origin of these results see ChEMBL document CHEMBL3433997, “St. Jude Leishmania screening dataset” (2016).
